From article PMC5913336, “True equilibrium measurement of transcription factor-DNA binding affinities using automated polarization microscopy” come the findings set out here.

A word on the Kd: it is the constant that tells how readily two partners part at equilibrium. Low values mean higher affinity, high ones lower affinity.

The target of this assay is T1, Kni (Drosophila melanogaster, UniProt P10734 2-102).
T1 sequence: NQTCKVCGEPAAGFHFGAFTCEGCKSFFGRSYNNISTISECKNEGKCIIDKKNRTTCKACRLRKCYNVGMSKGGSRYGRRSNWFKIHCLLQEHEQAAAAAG
In words: FP; 33 mM phosphate pH 7.0, 90 mM NaCl, 0.01% Tween 20, 0.1 mM DTT, 0.5% agarose; room temperature. Conditions: tags: N-GST (pGEX-6P-1, kept); dsDNA, one strand shown.
As for CAAAACTAGAGCAAT, the binding signal is 2.66 Kd / Kd of best base at the position.
For the sequence CAAATCTAGAGCACT, the binding signal was 2.46 Kd / Kd of best base at the position.
Same read-out and setting: the same measure for AAAAACTAGAGCACT: 1.14 Kd / Kd of best base at the position; for CCAAACTAGAGCACT: 1.71 Kd / Kd of best base at the position; for CAAAACGAGAGCACT: 3.56 Kd / Kd of best base at the position.
As to CTAAACTAGAGCACT, the binding signal is 1.45 Kd / Kd of best base at the position.
Consider CAAAACTAGAGCCCT, for which the binding signal was 12.1 Kd / Kd of best base at the position.
Take CAACACTAGAGCACT: the binding signal was 31.8 Kd / Kd of best base at the position.
Regarding CAAAACTAGAGCACA, the binding signal was 2.62 Kd / Kd of best base at the position.
On the same count and under the same terms, in the case of CAAAACTAGAGGACT it was 36 Kd / Kd of best base at the position.
With CAAAAGTAGAGCACT, the binding signal was 1.65 Kd / Kd of best base at the position.
In turn, CAAAACTAGAGCACT yielded a Kd of about 1.8 nM.
For the sequence CAAAACTAGAGCATT, the binding signal is 2.42 Kd / Kd of best base at the position.
On the same count and under the same terms, the same measure for CAAAACTAGAACACT: 3.87 Kd / Kd of best base at the position; for CAAAACTAGAGAACT: 69.3 Kd / Kd of best base at the position; for CGAAACTAGAGCACT: 1.31 Kd / Kd of best base at the position.
As to CAAAGCTAGAGCACT, the binding signal was 16.3 Kd / Kd of best base at the position.
On the same count and under the same terms, in the case of CAAAACTAGAGCGCT it was 3.42 Kd / Kd of best base at the position; in that of CAAAACTATAGCACT, 12.9 Kd / Kd of best base at the position; in that of CAAAACCAGAGCACT, 2.45 Kd / Kd of best base at the position.
As for CACAACTAGAGCACT, the binding signal is 2.2 Kd / Kd of best base at the position.
For CAAAACTCGAGCACT, the binding signal was 9.21 Kd / Kd of best base at the position.
Turning to TAAAACTAGAGCACT, the binding signal is 1.43 Kd / Kd of best base at the position.
Same read-out and setting: the same measure for CATAACTAGAGCACT: 1.93 Kd / Kd of best base at the position; for CAAAACTAAAGCACT: 8.43 Kd / Kd of best base at the position.
Regarding CAAACCTAGAGCACT, the binding signal was 16.3 Kd / Kd of best base at the position.
On to CAGAACTAGAGCACT, for which the binding signal was 1.99 Kd / Kd of best base at the position.
The same measure, in the same setting: the same measure for GAAAACTAGAGCACT: 1.36 Kd / Kd of best base at the position.
Same read-out and setting: in the case of CAAGACTAGAGCACT it was 9.44 Kd / Kd of best base at the position; in that of CAAAACTAGAGCTCT, 7.77 Kd / Kd of best base at the position.
Same read-out and setting: in the case of CAAAACTAGAGCACG it was 2.74 Kd / Kd of best base at the position; in that of CAAAACTAGATCACT, 1.39 Kd / Kd of best base at the position.
As for CAAAACAAGAGCACT, the binding signal was 7.6 Kd / Kd of best base at the position.
Consider CAAAACTAGTGCACT, for which the binding signal was 4.66 Kd / Kd of best base at the position.
Still for that read-out and setting: in the case of CAAAACTACAGCACT it was 52.4 Kd / Kd of best base at the position.
For the sequence CAAAACTAGAGCAGT, the binding signal is 2.97 Kd / Kd of best base at the position.
